AMA1-RON2 inh = disrupts binding of P. falciparum AMA1 to RON2 | AlphaScreen AMA1-biotinylated RON2 peptide binding | Potency, µM (series often up to 58.2 µM), without a hit: top-dose activity change, negative = inhibition, actives largely listed as inhibitors | hit rate 0.2% among 360,000 | AID 720542;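 further: 0% = vehicle wells and -100% = peptide control; nearly all actives have a fitted effect of over 45% in size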
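AMA1 (3D7) with his tag at 25 nM final met compounds first, then biotinylated RON2 peptide at 25 nM; detection used donor plus acceptor beads, 10 µg/mL apiece, read by AlphaScreen after 30 min at room temperature.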
Pf growth 96h = P. falciparum growth inhibition at 96 hour, primary screen for plastid delayed-death inhibitors | P. falciparum luciferase reporter growth, 96 h | hit rate 6.9% among 320,000 | Potency, µM (titrated, usually from 28.7 µM), for inactives: at the highest dose activity change, negative = inhibition, usual class: inhibitors | AID 504834; further: on the % scale 0 is the no-effect control and ±100 the full control effect
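Luminescence readout: decreased luciferase signal marks inhibited growth of reporter-expressing P. falciparum in infected red cells (2% hematocrit, 0.05% parasitemia final), exposed to compound two generations (96 h, 37 C, 5% CO2).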
NS1 function inh = influenza NS1 inhibition | AID 2326 | hit rate 0.4% among 270,000 | Potency, µM (highest dose often 46.1 µM), without a hit: at the top dose activity, positive = more growth; calls by dose curve; further: actives are rising curves; nearly all actives have a fitted effect of over 50% in size
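In this qHTS, NS1 from influenza A is expressed in budding yeast, where it slows growth. Cells are switched from glucose to 2% galactose medium (pH 6.0, -URA), treated with compound, and growth recovery is read at OD600.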
Pf growth 48h = P. falciparum growth inhibition at 48 hours (one generation); P. falciparum luciferase growth in erythrocytes, 48 h; Potency, µM (highest dose often 28.7 µM), inactives show at the highest dose activity change, negative = inhibition, usual class: inhibitors; hit rate 5.9% among 310,000; AID 504832; further: on the % scale 0 is the no-effect control and ±100 the full control effect
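First compound was added to culture medium, then infected red cells at 0.1% parasitemia and 2% hematocrit (final). After incubation at 37 C under 5% CO2, luciferase detection reagent was dispensed and light output recorded.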
Sm TGR inh = inhibitors of Schistosoma mansoni thioredoxin glutathione reductase; hit rate 3% among 360,000; purified TGR, DTNB reduction, TNB absorbance 405 nm; Potency, µM (doses to about 114 µM), without a hit: at the top dose activity change, negative = inhibition, actives largely listed as inhibitors; further: on the % scale 0 is the no-effect control and ±100 the full control effect; nearly all actives have a fitted effect of over 60% in size
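First, TGR (20 nM dispensed) and NADPH were mixed with compound. Second, a 15 min room-temperature incubation followed. Third, further NADPH and then DTNB were added to start the reaction. Finally, TNB absorbance was monitored kinetically.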
The depositor's hits bear a star. Rows were chosen to be rich in hits. Some 11% of all compounds tested hit in one or more screens of this group. Unless noted, the call rests on the fitted dose curve; in most records, active means well fitted curve in the direction sought with a large enough effect; inconclusive means small, poorly fitted or top-dose-only effect, or another doubt; inactive means no such curve, though single readings can be large; an effect the other way counts as inactive or inconclusive. Potency means the concentration at half of the fitted maximal effect.

How did COC(=O)c1ccc(NC(=O)C(C)Sc2nc(=O)cc(N)n2CCc2ccccc2)cc1 (stereo not given) do in these assays?
Sm TGR inh: -9.8%

Results for O=C(O)/C=C/c1cn(-c2ccccc2)nc1-c1cc2ccccc2oc1=O ?
AMA1-RON2 inh: 1.6%; Pf growth 96h: 28.9%; NS1 function inh: 2.3%; Pf growth 48h: 24.6%; Sm TGR inh: -11.4%

How did O=C(O)c1cc[c]([Hg][Cl])cc1 do in these assays?
AMA1-RON2 inh: -3.0%; Pf growth 96h: 5.22µM*; NS1 function inh: -59.2%; Pf growth 48h: 5.86µM*; Sm TGR inh: inconclusive

Results for O=C(O)CCc1ccc(-c2ccc(F)cc2)n1CC1CCCO1 (stereo not given) ?
AMA1-RON2 inh: -7.7%; Pf growth 96h: 5.5%; NS1 function inh: 9.9%; Pf growth 48h: 2.6%; Sm TGR inh: inconclusive

Results for COc1ccc(C)cc1NC(=O)CN1C(=O)CCc2cc(S(=O)(=O)N3CCOCC3)ccc21 ?
Sm TGR inh: -2.2%

What do the screens show for `COc1cc(OC)nc(-n2ncc(Br)c(Br)c2=O)n1`?
AMA1-RON2 inh: 4.3%; Pf growth 96h: 13.1µM*; NS1 function inh: -36.0%; Pf growth 48h: inconclusive; Sm TGR inh: 1.78µM*

How did CCCSC1=C(C#N)C(c2ccccc2OCC)CC(=O)N1 (stereo not given) do in these assays?
AMA1-RON2 inh: 2.2%; Pf growth 96h: 5.22µM*; NS1 function inh: -5.7%; Pf growth 48h: inconclusive; Sm TGR inh: 2.4%

What do the screens show for `O=C(NCc1ccccc1)C1Cc2ccccc2CN1C(=O)c1ccco1` (stereo not given)?
AMA1-RON2 inh: -10.8%; Pf growth 96h: 5.2%; Pf growth 48h: -8.4%; Sm TGR inh: 35.5µM*

What do the screens show for `Cc1ccc(N2CC(C(=O)Nc3ccc(N(C)C)cc3)CC2=O)cc1C` (stereo not given)?
AMA1-RON2 inh: 2.7%; Pf growth 96h: 8.28µM*; NS1 function inh: -9.8%; Pf growth 48h: 5.4%; Sm TGR inh: 7.8%

Results for COC(=O)CSc1nnc(CNC(=O)c2ccc(S(=O)(=O)N3CCCCC3)cc2)n1C ?
AMA1-RON2 inh: 1.2%; Pf growth 96h: 1.47µM*; NS1 function inh: -4.3%; Pf growth 48h: 6.3%; Sm TGR inh: 3.5%

How did Cc1ccc(CN(C)C(=O)CC2C(=O)NCCN2CC2CCCCC2)cc1 (stereo not given) do in these assays?
AMA1-RON2 inh: -24.3%; Pf growth 96h: -3.7%; NS1 function inh: 5.8%; Pf growth 48h: -0.4%; Sm TGR inh: inconclusive

What do the screens show for `CCOC(=O)COc1ccc2c(c1)C(=O)CC(C)(c1cccnc1)O2` (stereo not given)?
AMA1-RON2 inh: -3.9%; Pf growth 96h: 2.08µM*; NS1 function inh: -95.7%; Pf growth 48h: 51.5%; Sm TGR inh: 0.0%

Results for COc1cc2cncc(Cc3ccc(Cl)cc3)c2cc1OC ?
AMA1-RON2 inh: -3.3%; Pf growth 96h: inconclusive; Pf growth 48h: 8.28µM*; Sm TGR inh: 1.5%

What do the screens show for `COc1cccc(CN(CC(=O)NCc2ccccc2)S(=O)(=O)CCl)c1`?
AMA1-RON2 inh: -0.2%; Pf growth 96h: 41.6%; Pf growth 48h: 13.1%; Sm TGR inh: -1.4%

Results for COc1ccccc1NC(=S)N1C2CCC1CC(NC(=O)NC13CC4CC(CC(C4)C1)C3)C2 (stereo not given) ?
AMA1-RON2 inh: -11.2%; Pf growth 96h: 4.65µM*; NS1 function inh: 15.8%; Pf growth 48h: inconclusive; Sm TGR inh: -0.7%

What do the screens show for `CC[C@@]1(O)CC2CN(CCc3c([nH]c4ccccc34)[C@](C(=O)OC)(c3cc4c(cc3OC)N(C)C3[C@@](O)(C(=O)OC)C(OC(C)=O)[C@]5(CC)C=CCN6CC[C@@]43C65)C2)C1` (stereo not given in full)?
Pf growth 96h: 0.536µM*; Pf growth 48h: 0.757µM*

Results for COc1ccccc1NC(=O)C(C)OC(=O)CC1CCCCC1 (stereo not given) ?
AMA1-RON2 inh: -1.7%; Pf growth 96h: inconclusive; Pf growth 48h: 13.1µM*; Sm TGR inh: -14.1%

Results for Oc1ccccc1N=N/C(=N/Nc1ccccc1O)c1ccccc1 ?
AMA1-RON2 inh: 8.7%; Pf growth 96h: 8.28µM*; Pf growth 48h: 4.15µM*; Sm TGR inh: -17.2%

Results for CC(C)(C)NC(=O)COC(=O)c1c2c(nc3ccccc13)CCC2 ?
AMA1-RON2 inh: -4.6%; Pf growth 96h: 5.22µM*; NS1 function inh: -31.2%; Pf growth 48h: inconclusive; Sm TGR inh: -17.6%

How did O=C(NCCS(=O)(=O)N1CCN(c2ccc(F)cc2)CC1)C12CC3CC(CC(C3)C1)C2 do in these assays?
AMA1-RON2 inh: 5.9%; Pf growth 96h: -8.9%; Pf growth 48h: 11.7µM*; Sm TGR inh: -24.1%

Results for Cc1cccc(C)c1NC(=O)c1cccc2c1C(=O)N(C1CCCCC1)C2 ?
AMA1-RON2 inh: -6.8%; Pf growth 96h: 11.7µM*; NS1 function inh: -19.7%; Pf growth 48h: 10.4µM*; Sm TGR inh: 7.6%

How did COc1ccc(-c2noc(-c3ccc(N4CCC(C)CC4)c([N+](=O)[O-])c3)n2)cc1OC do in these assays?
Sm TGR inh: -23.2%

What do the screens show for `COc1ccc(NC(=O)c2cc(=O)c3ccccc3o2)cc1Cl`?
AMA1-RON2 inh: -8.4%; Pf growth 96h: -13.5%; NS1 function inh: 3.4%; Pf growth 48h: inconclusive; Sm TGR inh: 3.1%

Results for Brc1ccc(C2=CC(c3cccs3)n3ncnc3N2)cc1 (stereo not given) ?
AMA1-RON2 inh: -10.8%; Pf growth 96h: -21.0%; NS1 function inh: -39.7%; Pf growth 48h: inconclusive; Sm TGR inh: 22.4µM*

How did CCOc1ccc(N2CC(NC(=O)c3ccco3)CC2=O)cc1 (stereo not given) do in these assays?
Sm TGR inh: 7.8%

Results for O=C(CN1CCN(C(=O)c2ccco2)CC1)Nc1cccc(S(=O)(=O)N2CCCC2)c1 ?
AMA1-RON2 inh: -1.1%; Pf growth 96h: 10.4µM*; Pf growth 48h: inconclusive; Sm TGR inh: -35.7%

What do the screens show for `Cc1ccc(-n2ncc3c(=O)n(-c4ccc(C)c(C)c4)c(C)nc32)cc1`?
AMA1-RON2 inh: 9.8%; Pf growth 96h: 106.6%; NS1 function inh: -3.3%; Pf growth 48h: -19.0%; Sm TGR inh: -16.7%

Results for C#CCNC(=O)C1=C[C@H](c2ccccc2)C[C@H](OCCCCO)O1 ?
AMA1-RON2 inh: 2.7%; Pf growth 96h: inconclusive; NS1 function inh: 1.0%; Pf growth 48h: inconclusive; Sm TGR inh: 14.1µM*

Results for CCCc1cc(=O)oc2cc(C)cc(OCC(=O)NCc3cccnc3)c12 ?
AMA1-RON2 inh: -14.9%; Pf growth 96h: 10.3%; NS1 function inh: -22.9%; Pf growth 48h: inconclusive; Sm TGR inh: 1.6%

Results for O=C(Cc1ccccc1[N+](=O)[O-])NNC(=O)c1cccs1 ?
AMA1-RON2 inh: 3.3%; Pf growth 96h: 0.0%; Pf growth 48h: 7.7%; Sm TGR inh: -19.1%

How did C#CCOCCOCCOCCNc1nc(N2CCN(C(=O)[C@H](C)n3cc(CCCN=C(N)N)nn3)CC2)nc(N2CCN(C(=O)[C@H](CCCCN)n3cc(CCCC)nn3)CC2)n1 do in these assays?
Pf growth 96h: 11.7µM*; NS1 function inh: -13.2%; Pf growth 48h: inconclusive; Sm TGR inh: -34.8%

What do the screens show for `O=C(Cn1cc([N+](=O)[O-])ccc1=O)N1CCCc2ccccc21`?
AMA1-RON2 inh: -7.2%; Pf growth 96h: 34.4%; Pf growth 48h: 11.1%; Sm TGR inh: -23.7%
